Screening results: PubChem BioAssay, National Center for Advancing Translational Sciences (NCATS)
Shown are actives, neighbours in structure and some others; about 3% of the full set was active somewhere.
PLK1 PBD inh: inhibitors of human PLK1 polo-box domain binding; Plk1 PBD binding of FITC phosphopeptide, fluorescence polarization; Potency, µM, for inactives: max response, negative = inhibition, actives largely listed as inhibitors; actives 2.8% (n = 360,000); P53350; AID 720504; note: series mostly up to about 57 µM; % is set by controls: 0 for no effect and ±100 for the full control effect; nearly all actives have a fitted effect of over 65% in size
GCN5L2 inh: blocks human GCN5L2 histone acetyltransferase; Q92830; GCN5L2 HAT assay, ThioGlo1 CoA-SH fluorescence; Potency, µM (titrated, usually from 58.9 µM), for the others: at the highest dose activity change, negative = inhibition, hits mostly inhibitors; actives 0.21% (n = 390,000); note: % is set by controls: 0 for no effect and ±100 for the full control effect
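GCN5L2 (20 nM) in 50mM HEPES pH 7.5, 0.1mM EDTA, 0.01% Tween-20 preincubated 15 min with compounds at room temperature. Reaction started with H3(1-25) 75uM, acetyl-CoA 70uM, ThioGlo1 50uM; CoA-thiol fluorescence (Ex340/Em540) read at 0 and 20 min.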
PTAP TSG101 blk: blocks PTAP/TSG101 interaction to inhibit HIV-1 budding | Q99816 | Fluorescence polarization, FITC-PTAP peptide / Tsg101 binding | Potency, µM (titrated, usually from 115 µM), for the others: top-dose activity change, negative = inhibition, usual class: inhibitors | 340,000 tested, under 10 active | AID 493005; active = well fitted inhibition curve with a large enough effect in the main read-out, with a control signal flat, not every such curve was filed as active; inconclusive = small, poorly fitted or top-dose-only effect, or effect the other way, or a change in a side signal; inactive = no such curve, though single readings can be large or run the other way; note: % of control where 0% means no effect
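FP read-out: FITC-PTAP peptide, 50 nM final, binding Tsg101 binding domain, 10 uM final; 20 min, r.t.; 10 mM HEPES pH 7.5, 0.15 M NaCl, 0.01% Tween 20, 3 mM EDTA, 0.1 mM TCEP.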
VDR inh: blocks the human vitamin D receptor; actives 0.93% (n = 400,000); VDR-SRC2-3 peptide fluorescence polarization, 2 h; P11473; AID 504847; Potency, µM, without a hit: max response, negative = inhibition, most hits filed as inhibitors; note: % is set by controls: 0 for no effect and ±100 for the full control effect
Target sequence (P11473 whole entry, looked up): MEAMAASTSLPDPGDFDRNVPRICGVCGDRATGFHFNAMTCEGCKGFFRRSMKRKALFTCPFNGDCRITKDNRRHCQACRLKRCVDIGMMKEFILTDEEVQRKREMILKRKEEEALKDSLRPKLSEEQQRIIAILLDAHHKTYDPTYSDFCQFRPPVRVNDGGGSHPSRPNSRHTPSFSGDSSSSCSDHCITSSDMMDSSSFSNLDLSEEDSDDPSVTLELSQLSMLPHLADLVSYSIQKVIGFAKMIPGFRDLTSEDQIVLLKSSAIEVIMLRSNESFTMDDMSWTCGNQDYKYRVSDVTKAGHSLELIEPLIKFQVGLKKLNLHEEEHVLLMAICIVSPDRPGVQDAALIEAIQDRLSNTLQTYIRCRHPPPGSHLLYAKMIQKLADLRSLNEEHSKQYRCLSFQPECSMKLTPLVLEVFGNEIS
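Signal is fluorescence polarization, reporting how far test compounds block the interaction of VDR with the SRC2-3 coregulator peptide after a 2 h room-temperature incubation.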
USP1-UAF1 inh: USP1/UAF1 (human) deubiquitinase inhibition; O94782; recombinant USP1/UAF1, Ub-Rhodamine cleavage fluorescence; Potency, µM (highest dose often 57.1 µM), for inactives: at the highest dose activity change, negative = inhibition, most hits filed as inhibitors; actives 0.23% (n = 390,000); AID 743255; note: % is set by controls: 0 for no effect and ±100 for the full control effect; nearly all actives have a fitted effect of over 60% in size
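In this screen, compounds sit with the deubiquitinase complex (1nM) for 15 min at room temperature before Ub-Rho is added at 150nM final. Fluorescence rise is then followed for 6 reads every 60 seconds.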
The depositor's hits bear a star; ! = repeats disagree. Unless noted, calls come from the whole dose curve; as a rule, active = well fitted curve in the direction sought with a large enough effect; inconclusive = small, poorly fitted or top-dose-only effect, or another doubt; inactive = no such curve, though single readings can be large; an effect the other way counts as inactive or inconclusive. Potency is the fitted concentration of half-maximal effect.

How did CC(=O)c1ccc(NC(=S)Nc2ccc3cn[nH]c3c2)cc1 do in these assays?
PLK1 PBD inh: 29.9µM*; GCN5L2 inh: 2.4%; PTAP TSG101 blk: 0.3%; VDR inh: -27.3%; USP1-UAF1 inh: -16.7%

What do the screens show for `CCN(CC)c1ccc(/C=C2\C(=O)N(c3nnc(C)c(=O)[nH]3)N=C2C)cc1`?
PLK1 PBD inh: inconclusive; GCN5L2 inh: -17.0%; PTAP TSG101 blk: -4.0%; VDR inh: 15.8µM*; USP1-UAF1 inh: -27.6%

What do the screens show for `COc1ccc(-c2nnc(SCC(=O)Nc3ccc(C)c(Cl)c3)nc2-c2ccc(OC)c(OC)c2)cc1OC`?
GCN5L2 inh: -9.1%; VDR inh: 17.0%; USP1-UAF1 inh: -10.9%

Results for O=C(CCC(=O)N1CCSc2ccccc21)NCc1cccc(Cl)c1 ?
PLK1 PBD inh: -1.2%; GCN5L2 inh: 4.47µM*; PTAP TSG101 blk: -0.7%; VDR inh: -7.0%; USP1-UAF1 inh: -22.3%

How did COc1ccc(C(=O)/C(=C/c2cccs2)c2nc3ccccc3o2)cc1 do in these assays?
PLK1 PBD inh: 26.7µM*; GCN5L2 inh: -11.2%; PTAP TSG101 blk: -2.0%; VDR inh: 31.6µM*; USP1-UAF1 inh: -15.3%

How did Cc1ccc(CNc2ccc(O)cc2)cc1 do in these assays?
PLK1 PBD inh: inconclusive; GCN5L2 inh: -9.4%; PTAP TSG101 blk: 0.7%; VDR inh: 20µM*; USP1-UAF1 inh: inconclusive

How did COCCNC(=O)C(=O)NNS(=O)(=O)c1ccc2ccccc2c1 do in these assays?
PLK1 PBD inh: 18.9µM*; GCN5L2 inh: 2.4%; PTAP TSG101 blk: 0.0%; VDR inh: inconclusive; USP1-UAF1 inh: -2.8%

Results for CCn1c(=O)c2cc(C(=O)Nc3cc(F)ccc3F)sc2c2ccccc21 ?
GCN5L2 inh: -9.5%; VDR inh: 3.3%; USP1-UAF1 inh: -12.5%

Results for Cc1ccc(CNC(=O)c2ccc(CS(=O)(=O)Cc3ccc(F)cc3)o2)cc1 ?
GCN5L2 inh: -2.5%; VDR inh: 8.1%; USP1-UAF1 inh: 9.6%

How did O=C(CSC1CC(=O)N(CCc2ccccc2)C1=O)Nc1cccc(Cl)c1 (stereo unspecified) do in these assays?
PLK1 PBD inh: inconclusive; GCN5L2 inh: -3.6%; PTAP TSG101 blk: -0.8%; VDR inh: 79.4µM*; USP1-UAF1 inh: -21.0%

Results for CCOc1ccccc1NC(=O)C(Cc1ccccc1)NS(=O)(=O)c1ccc(Br)s1 (stereo unspecified) ?
GCN5L2 inh: inconclusive; VDR inh: -22.8%; USP1-UAF1 inh: -6.5%

How did CCN(CC)C(=O)C1=C(C)N(CCCN2CCCC2=O)C(=O)C(CC(=O)NCc2cccs2)C1 (stereo unspecified) do in these assays?
PLK1 PBD inh: -3.0%; USP1-UAF1 inh: -14.2%

What do the screens show for `COc1cccc(C(=O)NC(=S)Nc2ccc(Cl)c(C(=O)O)c2)c1`?
PLK1 PBD inh: -26.8%; PTAP TSG101 blk: -7.6%; VDR inh: -1.3%; USP1-UAF1 inh: -11.4%

What do the screens show for `CC(NS(=O)(=O)c1ccc2c(c1)c(=O)n(C)c(=O)n2C)C(=O)NC1CCCCC1` (stereo unspecified)?
PLK1 PBD inh: 26.7µM*; GCN5L2 inh: -5.0%; PTAP TSG101 blk: -2.8%; VDR inh: -28.9%; USP1-UAF1 inh: -5.7%

How did CCC(Sc1ccccn1)C(=O)Nc1cccc([N+](=O)[O-])c1 (stereo unspecified) do in these assays?
PLK1 PBD inh: 21.2µM*; GCN5L2 inh: -11.1%; PTAP TSG101 blk: 0.9%; VDR inh: 4.8%; USP1-UAF1 inh: -2.1%

How did Nc1c(S(=O)(=O)O)cc(Nc2ccc(Cl)cc2)c2c1C(=O)c1ccccc1C2=O do in these assays?
GCN5L2 inh: 28.2µM*; VDR inh: 31.6µM*

How did COc1ccc(C=C2SC(=S)NC2=O)cc1 do in these assays?
PLK1 PBD inh: -21.5%; PTAP TSG101 blk: -3.3%; VDR inh: inconclusive; USP1-UAF1 inh: -21.3%

What do the screens show for `Cc1ccc2c(c1)C(=O)C(=O)N2CC1COc2ccccc2O1` (stereo unspecified)?
PLK1 PBD inh: inconclusive; GCN5L2 inh: -6.4%; PTAP TSG101 blk: -0.7%; VDR inh: 70.8µM*; USP1-UAF1 inh: -22.4%

What do the screens show for `COC(=O)c1cc(=O)nc2sc(-c3ccc(F)cc3)nn12`?
PLK1 PBD inh: 6.7µM*; GCN5L2 inh: -17.8%; PTAP TSG101 blk: 0.0%; VDR inh: 44.7µM*; USP1-UAF1 inh: -17.1%

How did O=C(O)C1Cc2c([nH]c3ccccc23)C(c2coc3ccccc3c2=O)N1 (stereo unspecified) do in these assays?
VDR inh: -28.1%

What do the screens show for `O=C1CC(c2ccccc2)CC(=O)C1CS(=O)(=O)c1ccccc1` (stereo unspecified)?
PLK1 PBD inh: -25.4%; GCN5L2 inh: 0.1%; PTAP TSG101 blk: -0.9%; VDR inh: 31.6µM*; USP1-UAF1 inh: -16.9%

Results for CC(=NNS(=O)(=O)c1cccc([N+](=O)[O-])c1)c1ccc(-n2ccnc2)cc1 ?
PLK1 PBD inh: 18.9µM*; GCN5L2 inh: -0.5%; PTAP TSG101 blk: -8.0%; VDR inh: -22.3%; USP1-UAF1 inh: -2.1%

How did CCOC(=O)c1csc(NC(=O)CSc2nnnn2-c2ccc(OC)cc2)n1 do in these assays?
PLK1 PBD inh: 3.7%; GCN5L2 inh: -0.3%; PTAP TSG101 blk: -1.0%; VDR inh: 1.4%; USP1-UAF1 inh: 16.3%

How did COc1cc(/C=C2/C(=O)NN(c3ccc(Cl)cc3)C2=O)cc(Br)c1O do in these assays?
PLK1 PBD inh: inconclusive; GCN5L2 inh: inconclusive; PTAP TSG101 blk: -4.4%; VDR inh: 70.8µM*; USP1-UAF1 inh: inconclusive

Results for CCNC(=S)N/N=C/c1cn(Cc2ccc(F)cc2)c2ccccc12 ?
PLK1 PBD inh: 0.2%; GCN5L2 inh: -12.4%; PTAP TSG101 blk: -1.5%; VDR inh: 0.0%; USP1-UAF1 inh: -23.0%

What do the screens show for `Cc1cccc(Cn2c(=O)n(Cc3ccccc3)c(=O)c3c2c2cc(C)ccc2n3C)c1`?
GCN5L2 inh: -0.2%; VDR inh: 16.8%; USP1-UAF1 inh: -21.9%

How did Fc1ccc(C(CCNCc2cccs2)c2ccco2)cc1 (stereo unspecified) do in these assays?
PLK1 PBD inh: 3.6%; GCN5L2 inh: -6.9%; PTAP TSG101 blk: -2.6%; VDR inh: -3.5%; USP1-UAF1 inh: 0.3%

How did COc1ccc(CNC(=O)C2Cc3cc(S(=O)(=O)N4CCCC4)ccc3N2C(C)=O)c(OC)c1 (stereo unspecified) do in these assays?
PLK1 PBD inh: -12.0%; GCN5L2 inh: 1.8%; PTAP TSG101 blk: -2.0%; VDR inh: -3.4%; USP1-UAF1 inh: -25.5%

Results for O=C(NNc1ccccc1[N+](=O)[O-])Nc1ccc(Cl)c(Cl)c1 ?
PLK1 PBD inh: -0.2%; GCN5L2 inh: -0.7%; PTAP TSG101 blk: -3.8%; VDR inh: -9.6%; USP1-UAF1 inh: -24.3%
